High-throughput results (PubChem)
A selection: hits, their analogues and other compounds. The true share with any hit is near 11%.
Tau fluor cs: counter-screen for tau fibril formation inhibitors | 0.93% of 280,000 active | tau K18 P301L Alexa594 fluorescence, heparin fibrillization | Potency, µM (top dose mostly 57.7 µM), for the others: at the top dose activity change, negative = decrease | AID 1463; note: potency is the fitted concentration of half-maximal effect; nearly all actives have a fitted effect of over 55% in size
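Human tau K18 P301L (15 uM unlabeled, 0.24 uM Alexa 594-labeled) in 100 mM sodium acetate pH 7 with 20 uM heparin, 6 hr at 37 C. ThT 30 uM added, 1 hr ambient; Alexa 594 FP and total fluorescence read at 555/632 nm.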
Sfp inh: Sfp phosphopantetheinyl transferase inhibition; 3.5% of 310,000 active; Q9F4F7; Potency, µM, for the others: largest response in the series, negative = inhibition, hits mostly inhibitors; Biochemical Sfp PPTase activity, qHTS;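 note: the enzyme is Sfp with the accession as filed and its product quenches rhodamine fluorescence; potency is the fitted concentration of half-maximal effect; 0% = enzyme reaction without inhibitor and -100% = no enzyme wells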
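Fluorescence-quenching assay with 15 nM Sfp, 5 uM rhodamine-CoA and 12.5 uM BHQ-2-labelled ybbR peptide in pH 7.6 Hepes/MgCl2 buffer. Enzyme was pre-incubated with compound for 15 min at room temperature. Rate was taken from the 30-min fluorescence change (525/598 nm).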
Tau fibril ThT: inhibitors of human tau fibril formation, thioflavin T binding. P10636. recombinant tau K18 P301L (four-repeat tau fragment), heparin-induced fibrillization, ThT fluorescence. Potency, µM (doses to about 57.4 µM), without a hit: at the top dose activity, negative = inhibition, actives largely listed as inhibitors. 2.1% of 270,000 active; note: potency is the fitted concentration of half-maximal effect; nearly all actives have a fitted effect of over 55% in size
Target sequence (P10636 561-689 P618L limits assumed): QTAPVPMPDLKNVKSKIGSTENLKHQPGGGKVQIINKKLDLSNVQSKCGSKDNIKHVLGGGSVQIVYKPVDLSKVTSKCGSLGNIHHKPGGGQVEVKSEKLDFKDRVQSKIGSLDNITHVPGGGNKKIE
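Recombinant human tau K18 fragment […] carrying P301L, 15 uM unlabeled plus 0.24 uM Alexa 594-labeled, was fibrillized with 20 uM heparin in 100 mM sodium acetate pH 7 for 6 hr at 37 C; 30 uM ThT fluorescence read after 1 hr.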
G9a block: G9a (human) methyltransferase inhibition; G9a H3K9 monomethylation, AlphaScreen, 2 h; Q96KQ7; Potency, µM (titrated, usually from 102 µM), without a hit: top-dose activity, negative = inhibition, hits mostly inhibitors; 8.8% of 350,000 active; note: potency is the fitted concentration of half-maximal effect; nearly all actives have a fitted effect of over 75% in size
Target sequence (Q96KQ7 913-1193 limits assumed): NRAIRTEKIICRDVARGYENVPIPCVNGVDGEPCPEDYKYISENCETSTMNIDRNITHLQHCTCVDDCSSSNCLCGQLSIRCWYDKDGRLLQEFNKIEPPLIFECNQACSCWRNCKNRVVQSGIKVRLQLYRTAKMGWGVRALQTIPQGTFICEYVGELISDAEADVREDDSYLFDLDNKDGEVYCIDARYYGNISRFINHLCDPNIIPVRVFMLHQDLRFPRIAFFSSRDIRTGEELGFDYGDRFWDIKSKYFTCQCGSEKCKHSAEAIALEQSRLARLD
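AlphaScreen read-out: biotin-H3K9 peptide (500 nM) methylation by 20 nM enzyme with 20 uM SAM, 2 h at room temperature after 15 min compound preincubation; anti-monomethyl H3K9 antibody plus donor/acceptor beads, 10 min dark.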
Coupling enz: counter-screen for Giardia aldolase inhibitors: coupling enzyme system. coupling enzyme system counterscreen, AmpLite Red fluorescence. activity change, negative = inhibition, % at 58.2 µM, hits read low. 0.67% of 290,000 active. AID 2472; in the data active = activity change below about -30%
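First, compound is pin-transferred into glyceraldehyde-3-phosphate coupling-enzyme reagent at 57.5 uM final and held 10 min at RT. Next, substrate, coupling system and AmpLite Red are added. After 20 min RT, fluorescence (525/598 nm) is read.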
Tau fibril FP: inhibitors of human tau fibril formation | Potency, µM (series often up to 57.7 µM), without a hit: at the highest dose activity, negative = inhibition, most hits filed as inhibitors | 0.39% of 280,000 active | K18 P301L tau heparin fibrillization, Alexa594 FP, 6 h | P10636; note: potency is the fitted concentration of half-maximal effect; nearly all actives have a fitted effect of over 55% in size
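K18 P301L tau (15 uM unlabeled/0.24 uM Alexa 594-labeled, final) + compound + heparin 20 uM final; 100 mM NaOAc pH 7; 6 hr 37 C; ThT 30 uM final added, 1 hr RT; FP ex 555/em 632 nm.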
* marks the source's active call; other numbers are inactive results; ? = inconclusive; · = not tested or not shown; [ ] = dose if it differs, or a comment. Unless noted, calls come from the whole dose curve; as a rule, active = well fitted curve in the direction sought with a large enough effect; inconclusive = small, poorly fitted or top-dose-only effect, or another doubt; inactive = no such curve, though single readings can be large; an effect the other way counts as inactive or inconclusive. Unless noted, % is set by controls: 0 for no effect and ±100 for the full control effect.

SMILES | Tau fluor cs | Sfp inh | Tau fibril ThT | G9a block | Coupling enz | Tau fibril FP
C=CCn1c(-c2cccc(OC)c2OC)n[nH]c1=S | -2% | 15% | -7% | 20µM* | 1 | 0%
CCCCN1C(=O)C(NC(=O)c2ccc(C(C)(C)C)cc2)(C(F)(F)F)C(C(=O)OC)=C1C (stereo not given) | -13% | · | -13% | 1%[59 µM] | · | -4%
Cc1cc(C)cc(NC(=O)CSc2n[nH]c(-c3cccnc3)n2)c1 | · | 8% | · | 12% | 0 | ·
CCOC(=O)c1cc2c(=O)n3ccccc3nc2n(CC(C)C)c1=NC(=O)COc1ccc(Cl)cc1 | -14% | · | 15% | 10%[59 µM] | · | 2%
COc1ccc2nc(C)cc(N/N=C/c3ccc(F)cc3)c2c1 | · | 45µM* | · | ? | -1 | ·
NC(CO)(CO)CO | -3% | -4% | -5% | 24%[59 µM] | 3 | -3%
N#Cc1cccc(-c2nc3cnc(N4CCOCC4)nc3n(C3CC3)c2=O)c1 | · | 14% | · | -5%[0.501 µM] | 3 | ·
O=[N+]([O-])c1ccc(/C=C/C2=NN(c3ccccc3)C(c3ccco3)C2)o1 (stereo not given) | ? | -7% | 7.9µM* | 32µM* | -1 | 1%
O=C1C2=C(Nc3ccccc3SC2c2ccc(C(F)(F)F)cc2)c2ccccc21 (stereo not given) | 2.8µM*[quencher] | · | ? | 11µM* | · | 10µM*
Cc1nc(NN)c2c3c(sc2n1)COC(C)(C)C3 | · | 56µM* | · | -7%[2.33 µM] | -3 | ·
COc1ccc(OC)c(N2C(=O)C(Cl)=C(N3CCOCC3)C2=O)c1 | ? | 4% | 14µM* | -26% | 3 | 25µM*
COc1ccc(CCN2CC(C(=O)NCCc3cn[nH]c3)CCC2=O)cc1 (stereo not given) | · | 8% | · | -7%[0.501 µM] | · | ·
Oc1ccc(CN2CCCCC2)nc1-c1ccccc1 | 10% | 15% | 7% | 0%[59 µM] | 0 | 6%
CCOC(=O)c1sc(NC(=O)C2c3ccccc3Oc3ccccc32)c(C(=O)OCC)c1C | -14% | · | 5% | -26%[59 µM] | · | ?
Cc1ccccc1-c1nc(CS(=O)CC(=O)NC(C)CCc2ccccc2)c(C)o1 (stereo not given) | · | -13% | · | 71µM* | · | ·
COc1ccc(OC)c(Nc2nc(-c3sc(C)nc3C)cs2)c1 | ? | ? | 14µM* | 50µM* | -7 | ?
CCC(C)C(NC(N)=O)C(=O)Nc1ccc(C)c(Cl)c1 (stereo not given) | -5% | -14% | -5% | 8.9µM* | 7 | 1%
S=c1[nH]nc(-c2ccco2)n1/N=C/C=C/c1ccco1 | -1% | -42% | ? | 1.4µM* | 1 | -5%
Fc1ccc(-c2ccc(CNCCSc3nnnn3-c3ccccc3)o2)cc1 | -24% | · | -11% | 13µM* | · | ?
COc1ccc(O[C@H]2C=C[C@@H](c3ccccc3)O[C@H]2CO/N=C2/c3cc(OC)ccc3O[C@@H](c3cccc(OC)c3)[C@H]2O)cc1 | -12%[11.6 µM] | -11% | ? | · | -1 | 3%[11.6 µM]
Cc1ccc(/C([O-])=C(/C(=S)NCCN2CCOCC2)[n+]2ccccc2)cc1[N+](=O)[O-] | -18% | 20µM* | ? | -33%[12.7 µM] | -7 | -15%
Clc1ccc(CN2CCCCCCC2)cc1Cl | -10% | -25% | -16% | ? | 2 | 0%
O=C(Cn1nc(-c2ccc3c(c2)OCCO3)ccc1=O)Nc1cccc(NC(=O)c2ccccn2)c1 | -15% | -15% | 8% | 5% | -1 | -12%
CCN(CC)S(=O)(=O)c1ccc(O)c(NS(=O)(=O)c2ccccc2F)c1 | -1% | 50µM* | 1% | 1.4µM* | 7 | -1%
Cc1nc(C)c(CC(=O)N2CCc3c([nH]c4ccccc34)C2c2ccccn2)s1 (stereo not given) | -6% | -9% | -15% | · | -6 | -2%
SMILES | Tau fluor cs | Sfp inh | Tau fibril ThT | G9a block | Coupling enz | Tau fibril FP
O=C(NCc1ccco1)c1cc(-c2ccccn2)nc2ccccc12 | -1% | -9% | -2% | 79µM* | 1 | 5%
Cc1ccc(CSCCNC(=O)CSc2ccccc2)cc1 | -5% | -19% | -12% | 4% | 2 | 5%
Cc1cccc(-n2cnc3cc([N+](=O)[O-])ccc32)c1 | -14% | -27% | -10% | 11µM* | -3 | 0%
Cc1ccc(/C=C/C(=O)c2ccc(O)cc2)cc1 | -21% | 9% | ? | 20%[59 µM] | 1 | -2%
C=CCNC(=O)c1ccccc1NC(=O)c1ccccc1SC | -3% | 20µM* | 3% | · | 3 | -2%
COc1ccc(OCC(=O)NC(Cc2c[nH]c3ccccc23)C(=O)O)cc1 (stereo not given) | 2% | · | -2% | -35%[59 µM] | · | 3%
Cc1cccc(NC(=O)C2C(C(=O)O)C3C=CC2C32CC2)c1C (stereo not given) | -8% | ? | -13% | -13%[59 µM] | -6 | -13%
CCCCCCCC/C=C\CCCCCCCCOC[C@H](COP(=O)([O-])OCC[N+](C)(C)C)OC(C)=O | -8% | 6% | -9% | 29%[59 µM] | 0 | -3%
COc1ccc2c(C)c(CCC(=O)NCc3ccc(Cl)cc3)c(=O)oc2c1C | -7% | · | -1% | -29%[59 µM] | · | -7%
O=C(Cc1cccs1)N1CCN(S(=O)(=O)c2cc(Cl)ccc2Cl)CC1 | · | · | · | 4% | · | ·
CCOc1ccc(-n2c(SCC(=O)Nc3ccc(CC)cc3)nc3c(oc4ccccc43)c2=O)cc1 | -14% | · | -7% | 1%[59 µM] | · | ?
CN(C)CCN(C(=O)c1ccc(S(=O)(=O)N(C)CC2CCCO2)cc1)c1nc2cc3c(cc2s1)OCO3 (stereo not given) | · | -3% | · | ? | 0 | ·
COc1cc(CNn2c(C)n[nH]c2=S)cc(Cl)c1OCc1ccccc1 | -26% | -16% | ? | ? | 2 | 4%
O=C(c1cccs1)N1CCN(Cc2ccccc2[N+](=O)[O-])CC1 | 2% | -21% | -4% | 11µM* | 1 | 6%
Cn1nc(C(F)(F)F)c2cc(C(=O)Nc3ccc(C(F)(F)F)cc3)sc21 | ? | 12% | · | · | -2 | 28µM*
COc1ccc(-c2cc(=O)c3cc(F)ccc3[nH]2)cc1 | -4%[81.3 µM] | 1% | -12%[81.4 µM] | ? | 0 | 0%[81.3 µM]
COc1ccc2c(c1)-c1nc(/N=C/c3ccc(O)cc3)sc1CC2 | ? | -8% | 28µM* | ? | -21 | ?
CC(=O)c1cccc(NC(=O)C2C3C=CC(C3=C(c3ccccc3)c3ccccc3)C2C(=O)O)c1 (stereo not given) | -5% | 14% | -12% | 50µM* | 8 | -11%
O=C(c1ccco1)N1CCC2(CCCN(c3ncccn3)C2)CC1 | · | 6% | · | -4%[12.7 µM] | 1 | ·
Cc1ccccc1/C=N/Nc1nc2ccccc2[nH]1 | ? | ? | ? | -40% | 0 | 5%
Cc1cccc(NC(=O)CSc2nc(=O)n(Cc3cccnc3)c3c2CCC3)c1 | -9% | · | -10% | ? | · | -6%
CCCCNc1ccc(C(=O)OCCOCCOCCOCCOCCOCCOCCOCCOCCOC)cc1 | · | 19% | · | 7%[59 µM] | -1 | ·
